From PubChem BioAssay
Hits are enriched below; roughly 18% of the tested compounds scored in any of these assays.
DT40 TDP1 CPT: growth inhibition of DT40 Tdp1-/-;hTDP1 cells with camptothecin (screen for TDP1 inhibitors) | chicken DT40 Tdp1-/-;hTDP1 cells + 20 nM CPT, ATP luminescence, 48 h | Potency, µM (top dose mostly 46.2 µM), without a hit: top-dose activity change, negative = growth inhibition, hits mostly inhibitors | hit rate 12% among 420,000; note: potency is the fitted concentration of half-maximal effect; nearly all actives have a fitted effect of over 55% in size
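Chicken DT40 Tdp1-/- cells complemented with human TDP1, 400 cells/well, exposed to compounds plus 20 nM camptothecin for at least 48 h at 37 C; viability read as ATP content by CellTiter-Glo luminescence.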
TDP1 cell noCPT: qHTS for Inhibitors of human tyrosyl-DNA phosphodiesterase 1 (TDP1): qHTS in cells in absence of CPT. DT40 Tdp1-/- hTDP1 cells, no CPT, ATP luminescence, 48 h. AID 686978, 2013. Potency, µM (doses to about 46.2 µM), for the others: at the highest dose activity change, negative = growth inhibition, most hits filed as inhibitors. hit rate 15% among 420,000; note: potency is the fitted concentration of half-maximal effect; nearly all actives have a fitted effect of over 55% in size
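Chicken DT40 Tdp1-/- cells stably complemented with human TDP1 were seeded at 400 cells/well with DMSO in place of 20 nM camptothecin. After compound pinning, cells grew at least 48 hr at 37 °C; viability read by CellTiter-Glo luminescence.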
RORgamma inh: blocks mouse ROR gamma transcriptional activity; P51450; Potency, µM (highest dose often 53.6 µM), without a hit: at the highest dose activity change, negative = inhibition, most hits filed as inhibitors; Drosophila S2 Gal4-RORgamma UAS-luciferase reporter, 20 h; AID 2551; hit rate 5.4% among 310,000; note: potency is the fitted concentration of half-maximal effect; nearly all actives have a fitted effect of over 60% in size
Target sequence (P51450 whole entry, looked up, the tested form may be a part): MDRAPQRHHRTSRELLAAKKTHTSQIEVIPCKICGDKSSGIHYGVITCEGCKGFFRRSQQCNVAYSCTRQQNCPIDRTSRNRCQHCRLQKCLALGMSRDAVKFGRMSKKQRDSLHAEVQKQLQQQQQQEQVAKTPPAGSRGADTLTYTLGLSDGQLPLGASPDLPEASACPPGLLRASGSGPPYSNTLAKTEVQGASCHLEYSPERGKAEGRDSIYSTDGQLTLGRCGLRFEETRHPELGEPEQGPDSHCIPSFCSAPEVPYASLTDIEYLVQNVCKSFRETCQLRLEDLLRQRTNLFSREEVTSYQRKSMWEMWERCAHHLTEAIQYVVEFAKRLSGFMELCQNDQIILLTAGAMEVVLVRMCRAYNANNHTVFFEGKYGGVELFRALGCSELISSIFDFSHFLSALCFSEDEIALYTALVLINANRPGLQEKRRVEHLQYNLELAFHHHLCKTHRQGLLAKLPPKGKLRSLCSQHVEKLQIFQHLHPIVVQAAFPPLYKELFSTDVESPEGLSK
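In this cell-based reporter format, copper sulfate (700 uM final) drives Gal4–ROR gamma fusion expression from a metallothionein promoter in Drosophila Schneider cells; compounds preincubated 1 hr, reporter read after 20 hr at ambient temperature.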
LDHA block: LDHA (human) enzyme inhibition. AID 1347041. purified LDHA, NADH/diaphorase-resazurin fluorescence; hits give low values. hit rate 0.15% among 480,000. activity change, % (values are at about 110 or 230 µM); in the data active = activity change below about -30%; inconclusive = mostly about -25% to -30%;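 note: plate controls were DMSO wells for no effect and wells without enzyme for full effect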
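Resorufin fluorescence (ex540/em590), read at 0 and 20 min after diaphorase/resazurin addition, reports the NADH left after a 5 min room-temperature reaction of 2 nM human LDH5 with 0.06 mM NADH and 0.2 mM pyruvate.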
Gal4-VP16 FLuc: inhibits Gal4-VP16 luciferase reporter, ROR gamma counter-screen; Drosophila S2 Gal4-VP16 UAS-luciferase, luminescence, 20 h; Potency, µM (top dose mostly 53.6 µM), inactives show top-dose activity, negative = inhibition, actives largely listed as inhibitors; hit rate 3.5% among 310,000; AID 2546;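 note: Gal4-VP16 expression switched on by copper sulfate through the metallothionein promoter; potency is the fitted concentration of half-maximal effect; nearly all actives have a fitted effect of over 50% in size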
IL1B secr inh: blocks inflammasome-driven IL-1 beta release; hit rate 4.7% among 360,000; AID 743279; activity change, % at 57.5 µM; THP-1 LPS/ATP IL-1B secretion, AlphaLISA, 16 h; hits give low values; in the data active = activity change below about -50%; inconclusive = mostly about -30% to -49%
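THP-1 cells pretreated 1 hr with compounds (up to 57.5 uM final), then stimulated with LPS (250 ng/mL final) plus ATP (1.25 mM final); secreted IL-1B measured by AlphaLISA after 16 hr, decreased signal indicating inhibition.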
An asterisk follows results filed as active; ? = inconclusive; . = no result given. Unless noted, calls come from the whole dose curve; as a rule, active = well fitted curve in the direction sought with a large enough effect; inconclusive = small, poorly fitted or top-dose-only effect, or another doubt; inactive = no such curve, though single readings can be large; an effect the other way counts as inactive or inconclusive. Unless noted, % is set by controls: 0 for no effect and ±100 for the full control effect.

SMILES | DT40 TDP1 CPT | TDP1 cell noCPT | RORgamma inh | LDHA block | Gal4-VP16 FLuc | IL1B secr inh
Brc1cccc(-c2nc3c4ccccc4ccn3c2Cc2ccccc2)c1 | 21µM* | ? | . | -8 | . | 7
COc1ccc(/C=N/NC(=O)Cn2nc([N+](=O)[O-])cc2C)c(OC)c1OC | 0% | -20% | 6% | -7 | 0% | 0
CS(=O)(=O)N(Cc1ccc(Cl)cc1)c1ccc(C(=O)Nc2cccnc2)cc1 | -17% | -29% | 37% | -6 | -18% | 0
O=C(O)c1ccc(CN2C(=O)CSC2=S)cc1 | 18µM* | 18µM* | 10µM* | 27 | ? | -20
Cc1nnc(N2CCN(C(=O)Nc3ccccc3)CC2)c2nn(-c3ccc(Cl)cc3)c(C)c12 | . | . | . | -6 | . | .
CC1CN(C(=O)c2cc(S(=O)(=O)N3CCN(c4ccccc4)CC3)ccc2Cl)CC(C)O1 (stereo unspecified) | 3.7µM* | 2.1µM* | . | 1 | . | 5
COc1cccc(-c2cc(C(=O)Nc3cc(OC)ccc3OC)[nH]n2)c1 | . | . | . | -3 | . | .
Cc1ccc(C2=[N+]([O-])C3(CCCCC/C3=N\NC(N)=S)N(O)C2(C)C)o1 (stereo unspecified) | . | . | 1.6µM* | . | 2.2µM* | .
CCOc1ccc(CN2CCc3nc(N4CCN(c5ccccc5OC)CC4)ncc3C2)cc1OC | 9.2µM* | 10µM* | . | 4 | . | .
Cc1ccc(OCCC(=O)N(Cc2ccccc2)c2c(N)n(Cc3ccccc3)c(=O)[nH]c2=O)cc1 | ? | 21µM* | . | -4 | . | -8
CCc1ccc(C2CC(=O)c3c([nH]c(C(=O)OCC4CCCCC4)c3C)C2)cc1 (stereo unspecified) | -25% | ? | . | -2 | . | .
CC(C)Cn1c(-c2ccccc2Cl)nc2ccccc21 | ? | 16µM* | . | -1 | . | .
O=C(Nc1ccc(F)cc1)Nc1nnc(-c2ccncc2)s1 | ? | 21µM* | 12% | -14 | 6% | 2
Cc1ccc(S(=O)(=O)CCC(=O)OCC(=O)NC2CCCC2)cc1 | . | . | . | -5 | . | .
C/C(CC(=O)NCc1ccco1)=N\NC(=O)COc1ccc(Cl)cc1Cl | 18µM* | 21µM* | ? | 1 | -9% | 41
CCOc1cc(/C=N/NC(N)=O)cc(Br)c1OCc1ccccc1 | ? | ? | -12% | -8 | -5% | 8
O=C1NN(c2ccccc2)C(=O)/C1=C\c1coc2ccc(O)cc2c1=O | 16µM* | 21µM* | -28% | 3 | 1% | -25
Cc1sc2nc(C(C)Sc3nnnn3C)[nH]c(=O)c2c1C (stereo unspecified) | . | . | . | 2 | . | .
CCOc1ccc(Oc2ccccc2NC(=O)C2=COCCO2)cc1 | 16µM* | ? | . | -2 | . | -2
O=c1c2cnn(-c3ccccc3)c2nc(-c2cccs2)n1-c1ccc(Cl)cc1 | 0.46µM* | 0.58µM* | 21% | 0 | 12% | 26
O=C(CNc1cccc(C(F)(F)F)c1)Nc1cccc(S(=O)(=O)N2CCCC2)c1 | 13µM* | -71% | . | -3 | . | ?
O=c1c(-c2ccccc2)n[nH]c2ccccc12 | -6% | ? | -4% | -6 | -8% | 2
Cc1ccc(CS(=O)(=O)c2ccccc2-c2nnc(-c3ccc(Cl)cc3)o2)cc1 | ? | 18µM* | -4% | -4 | -13% | 21
Cc1ccc(C)c(C(=O)COC(=O)CCSc2ccc(Cl)cc2)c1 | . | . | . | 5 | . | .
Cc1cc(C)c(S(=O)(=O)Nc2ccc(O)cc2)cc1C | ? | 21µM* | ? | -6 | -5% | 0
SMILES | DT40 TDP1 CPT | TDP1 cell noCPT | RORgamma inh | LDHA block | Gal4-VP16 FLuc | IL1B secr inh
Cc1c(C)c2ccc(OCC(=O)Nc3ccc4c(c3)OCCO4)cc2oc1=O | . | . | . | -1 | . | .
O=C(O)c1cccc(Nc2ncnc3c2cnn3-c2ccccc2)c1 | -1% | 1% | ? | -11 | 2% | -1
COc1ccc(/C=N/NC(=O)c2ccccc2O)cc1CSc1ccccn1 | -5% | -10% | 16µM* | 7 | ? | 0
O=C(Nc1cccnc1)C1=C(c2ccccc2)S(=O)(=O)CCO1 | . | . | . | -6 | . | .
O=C(CCOc1ccccc1)Nc1ccc(N2CCOCC2)cc1 | . | . | . | -3 | . | .
COc1ccc(-n2ccc(-c3nn(-c4cccc(C(F)(F)F)c4)ccc3=O)n2)cc1 | ? | 18µM* | 0% | -1 | 0% | -13
CC(CCc1ccccc1)NC(=O)C(=O)Nc1cccc(N2CCCS2(=O)=O)c1 (stereo unspecified) | . | . | . | -7 | . | .
COc1ccc(CNS(=O)(=O)CCNCCc2ccccc2)cc1 | 2% | ? | . | -2 | . | -6
COc1ccc2c(-c3ccccc3)cc(SCC(N)=O)nc2c1 | -27% | 21µM* | -20% | -6 | -15% | -10
O=C(NCc1ccco1)c1nn(Cc2ccccc2)c(=O)c2ccccc12 | . | . | . | 0 | . | .
CC(C)(C)c1ccc(C(=O)NC(=S)NNC(=O)c2cccs2)cc1 | 23µM* | 13µM* | 4µM* | -3 | 7.1µM* | 0
CCSc1ncc(Cl)c(C(=O)Nc2ccccc2)n1 | -27% | -17% | 27% | -5 | -13% | 19
COc1ccccc1N1CCN(C(=O)c2ccncc2)CC1 | -9% | ? | -11% | 0 | 1% | 16
CC12CCC(C/C1=N\N=C1\NC(=O)/C(=C\c3ccc(Cl)cc3)S1)C2(C)C (stereo unspecified) | ? | ? | ? | 1 | 10µM* | -57*
CCCCCNC(=O)C(c1ccncc1)n1c(=O)c(-c2ccccc2)nc2ccccc21 (stereo unspecified) | ? | ? | . | -1 | . | -12
CCOc1ccc(NC(=O)c2sc3nc4c(cc3c2N)CCCCCC4)cc1 | 8.2µM* | ? | . | 0 | . | .
COc1ccc(-c2nnc(NC(=O)C3CCCN3S(=O)(=O)c3cccs3)o2)cc1 (stereo unspecified) | ? | -27% | . | 3 | . | 5
N#Cc1ccc(OC(=O)c2occc2COc2ccccc2)cc1 | . | . | . | 20 | . | .
O=C(CS(=O)c1ccc(C(F)(F)F)cc1[N+](=O)[O-])Oc1ccccc1 (stereo unspecified) | 5.8µM* | 4.6µM* | -15% | 13 | 0% | -114*
CCCCn1c(=O)[nH]c(=O)c2c1nc(CSc1nnc(C(F)(F)F)n1C)n2C | . | . | . | -13 | . | .
Cc1cc(C)c(CN2CCN(C(=O)Cn3cnc4c(NCc5ccccc5)ncnc43)CC2)c(C)c1 | 5.8µM* | 1.8µM* | . | -15 | . | ?
Cc1ccccc1-c1cc2nc(NCCOc3ccccc3Cl)n(C)c(=O)c2s1 | ? | ? | . | 3 | . | -12
